# Reference: ChEMBL document CHEMBL3988442, “University of Dundee, Small-Polar-MMV Screening Library” (2021)
# What was measured:
# [1] = molecular target: T1, Aspartate--tRNA(Asp/Asn) ligase (Mycobacterium tuberculosis (strain ATCC 25618 / H37Rv)) (UniProt P9WFW3); test: Assay for Asp RNA synthetase-1 from Mycobacterium tuberculosis; type: functional; set-up: scale not given: direction of the effect not stated beside the values; details: 30 µM; also: in the data most compounds retested in dose-response had high values
# T1 sequence (whole entry): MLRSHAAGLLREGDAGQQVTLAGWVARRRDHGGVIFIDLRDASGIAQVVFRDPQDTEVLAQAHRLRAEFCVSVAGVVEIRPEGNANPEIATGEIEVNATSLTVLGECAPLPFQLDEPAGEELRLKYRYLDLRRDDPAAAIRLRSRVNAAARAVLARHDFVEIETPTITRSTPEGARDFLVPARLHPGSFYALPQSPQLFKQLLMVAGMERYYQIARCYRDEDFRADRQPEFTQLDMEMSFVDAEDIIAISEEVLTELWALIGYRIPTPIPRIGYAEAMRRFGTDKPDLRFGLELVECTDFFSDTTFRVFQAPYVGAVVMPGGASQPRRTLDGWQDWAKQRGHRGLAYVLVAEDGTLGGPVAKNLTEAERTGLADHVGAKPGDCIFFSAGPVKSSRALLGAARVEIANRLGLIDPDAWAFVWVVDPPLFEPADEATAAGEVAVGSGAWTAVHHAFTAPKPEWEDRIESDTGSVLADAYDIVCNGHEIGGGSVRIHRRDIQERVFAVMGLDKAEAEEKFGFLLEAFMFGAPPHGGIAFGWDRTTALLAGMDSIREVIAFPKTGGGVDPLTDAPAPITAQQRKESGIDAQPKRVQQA
# [2] = molecular target: Shiga toxin 2 (Escherichia coli O157:H7) (UniProt P09385+P09386); test: E. coli 0.157:H7 Shiga Toxin SOP - stx2 screening assay; type: functional; set-up: scale not given: direction of the effect not stated beside the values; details: 30 µM
Structure (SMILES),Percent Effect [1] [%],Percent Effect [2] [%]
COCc1noc(C2(c3ccc(OC)cc3)CCOCC2)n1,-1.75,1.38
COc1cc(CNCc2c(C)nn(C)c2N(C)C)ccn1,3.75,13
Cc1cc(NC(=O)NCc2cccnc2OC(C)C)n(C)n1,5.63,-9.92
Cc1ccc(C(=O)NS(=O)(=O)c2cccc3cnccc23)c(=O)[nH]1,1.11,1.19
COc1cccc(-n2c(C)cc(C(=O)NS(C)(=O)=O)c2C)c1,-1.31,4.7
Cc1ccc(OCC(=O)NS(=O)(=O)c2c(C)noc2C)cc1C,-4.32,-54.6
CN(C)C(=O)c1nc2c(s1)CCN(C(=O)c1ccc(Cl)cc1)CC2,2.36,-16.7
CC(C)CCNC(=O)c1sccc1N(C)S(=O)(=O)c1ccccc1,5.12,-20
Cc1ccc(CN2CCOC3(CCCN(C(=O)c4ccco4)C3)C2)s1 (centres undefined),4.58,-29.2
CC(=O)c1cccc(NC(=O)Cn2cc(I)cn2)c1,6.41,-55.6
CCOc1ccc(N2CCCN=C2NC(=O)c2ccccc2C)cc1,4.31,-57.5
COCCC(=O)Nc1ccnc(Oc2ccccc2)c1,13.9,-27.8
Cc1cnn(CCNCc2ccccc2Oc2cccnc2)c1,10.1,-15.5
CCN(CC)CCNC(=O)c1cc(C(C)C)nc(N2CCCC2)n1,2.18,-34
Cc1occc1C(=O)N1CCOCC2(CCN(Cc3nccs3)C2)C1 (centres undefined),-0.802,-26.4
Cc1nc(CN(C)C(=O)Nc2cnn(CC3CCCO3)c2)cs1 (centres undefined),2.17,-5.02
CC(=O)N1CCCC1c1ccc(-c2c(C)noc2C)cn1 (centres undefined),-1.44,-2.58
